Experimental data published in PubChem BioAssay AID1159580 (chemical genetic matrix, 2015).
Hit rate of the full screen: of about 5,500 compounds, about 2,000 (36%) were called active. Another 18% or so got no clear call; they are omitted. Rule as the data show it: active = normalized growth mostly below about 0.91 (no sharp cut-off); inconclusive = no clear call, values can overlap the other calls; inactive = mostly above about 0.92. Some of the results follow.

Assay: chemical genetic growth profiling, strain panel (AID 1159580);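 also: tested at 20 µM; growth read once vehicle control cultures reached saturation at 30 °C; 1 = growth at the plate median or of vehicle wells; lower values mean less growth of the strain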
Conditions: S. cerevisiae deletion strains, growth OD

Measured: normalized growth

S=C(Nc1ccc(Cl)cc1Cl)N(c1cccc(Cl)c1)c1nc2ccccc2s1
inactive: locus YAR019C, strain CDC15, active compounds read low 0.956 | locus YBL105C, strain PKC1, active compounds read low 0.96 | locus YBR135W, strain CKS1, active compounds read low 0.951 | locus YBR136W, strain MEC1, active compounds read low 0.962 | locus YBR160W, strain CDC28, active compounds read low 0.964 | locus YDL017W, strain CDC7, active compounds read low 0.96 | locus YDL028C, strain MPS1, active compounds read low 0.963 | locus YDL101C, strain DUN1, active compounds read low 0.987 | locus YDL108W, strain KIN28, active compounds read low 0.955 | locus YDL132W, strain cdc53, active compounds read low 0.967 | locus YDL214C, strain PRR2, active compounds read low 0.821 | locus YDR052C, strain DBF4, active compounds read low 0.964 | locus YDR054C, strain cdc34, active compounds read low 0.955 | locus YDR226W, strain ADK1, active compounds read low 0.954 | locus YDR477W, strain SNF1, active compounds read low 0.778 | locus YER123W, strain YCK3, active compounds read low 0.778 | locus YER133W, strain GLC7, active compounds read low 0.765 | locus YFL009W, strain cdc4, active compounds read low 0.951 | locus YFL029C, strain CAK1, active compounds read low 0.962 | locus YFR003C, strain YPI1, active compounds read low 0.961 | locus YFR019W, strain FAB1, active compounds read low 0.878 | locus YFR028C, strain CDC14, active compounds read low 0.949 | locus YGR040W, strain KSS1, active compounds read low 0.785 | locus YGR052W, strain FMP48, active compounds read low 0.846 | locus YGR092W, strain DBF2, active compounds read low 0.598 | locus YHR079C, strain IRE1, active compounds read low 0.779 | locus YHR082C, strain KSP1, active compounds read low 0.871 | locus YHR205W, strain SCH9, active compounds read low 0.778 | locus YIL147C, strain SLN1, active compounds read low 0.963 | locus YJL095W, strain BCK1, active compounds read low 0.75 | locus YJL128C, strain PBS2, active compounds read low 0.933 | locus YJL157C, strain FAR1, active compounds read low 0.794 | locus YJR016C, strain ILV3, active compounds read low 0.955 | locus YJR066W, strain TOR1 (second series), active compounds read low 0.714 | locus YJR066W, strain TOR1, active compounds read low 0.777 | locus YKL048C, strain ELM1, active compounds read low 0.885 | locus YKL067W, strain YNK1, active compounds read low 0.835 | locus YKL101W, strain HSL1, active compounds read low 0.823 | locus YKL193C, strain SDS22, active compounds read low 0.957 | locus YKL203C, strain TOR2, active compounds read low 0.849 | locus YLR133W, strain CKI1, active compounds read low 0.783 | locus YLR403W, strain SFP1, active compounds read low 0.664 | locus YML070W, strain DAK1, active compounds read low 0.795 | locus YMR001C, strain CDC5, active compounds read low 0.951 | locus YMR205C, strain PFK2 (second series), active compounds read low 0.82 | locus YMR277W, strain FCP1, active compounds read low 0.95 | locus YNL006W, strain LST8, active compounds read low 0.955 | locus YNL020C, strain ARK1, active compounds read low 0.763 | locus YNL161W, strain CBK1, active compounds read low 0.949 | locus YNL183C, strain NPR1, active compounds read low 0.817 | locus YNL207W, strain RIO2, active compounds read low 0.955 | locus YNL222W, strain SSU72, active compounds read low 0.963 | locus YNL307C, strain MCK1 (second series), active compounds read low 0.784 | locus YOL078W, strain AVO1, active compounds read low 0.957 | locus YOL136C, strain PFK27, active compounds read low 0.816 | locus YOR061W, strain CKA2, active compounds read low 0.712 | locus YOR119C, strain RIO1, active compounds read low 0.811 | locus YOR231W, strain MKK1, active compounds read low 0.809 | locus YOR329C, strain SCD5, active compounds read low 0.962 | locus YPL031C, strain PHO85, active compounds read low 0.734 | locus YPL153C, strain RAD53, active compounds read low 0.811 | locus YPL204W, strain HRR25, active compounds read low 0.719 | locus YPL209C, strain IPL1, active compounds read low 0.96 | locus YPR025C, strain CCL1, active compounds read low 0.961 | locus YPR106W, strain ISR1, active compounds read low 0.961 | locus YPR111W, strain DBF20, active compounds read low 0.949 | strain NNK1, active compounds read low 0.951 | strain TSCII, active compounds read low 0.954
active: locus YHR030C, strain SLT2, active compounds read low 0.674 | locus YLR113W, strain HOG1, active compounds read low 0.743 | locus YPL256C, strain CLN2, active compounds read low 0.791
